# An excerpt weighted towards active compounds, which were near 19% of everything screened.
# HT1080 IDH1KD tx – kills HT-1080 cells with IDH1 knockdown. HT-1080 IDH1 knockdown viability, ATP luminescence, 48 h. 2% of 360,000 active. Potency, µM (series often up to 46.1 µM), for inactives: at the top dose activity, negative = toxicity, actives largely listed as cytotoxic;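 also: potency is read from the fitted curve at half-maximal effect; 0% = DMSO wells and -100% = cell-free medium wells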
#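 Viability of IDH1-knockdown HT-1080 fibrosarcoma cells was assessed by CellTiter-Glo after 48 h at 37 °C with titrated compound; concentration-effect curves were classified by fit quality and response size.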
# IL-1B inflam inh – blocks inflammasome-driven IL-1 beta release; THP-1 LPS/ATP IL-1B secretion, AlphaLISA, 16 h; hits give low values; 4.7% of 360,000 active; activity change, % at 57.5 µM; AID 743279; in the data active = activity change below about -50%; inconclusive = mostly about -30% to -49%
#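 Secreted IL-1B measured by AlphaLISA bead assay after 16 h compound exposure of THP-1 cells; compounds (final up to 57.5 uM) added 1 h before LPS (250 ng/mL) and ATP (1.25 mM) stimulation; lower signal means less secretion.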
# uPA generation – inhibitors of cell surface uPA generation. cell surface uPA generation assay, qHTS. 0.31% of 330,000 active. Potency, µM (series often up to 38.3 µM), for inactives: at the highest dose activity change, negative = inhibition, most hits filed as inhibitors. AID 540303; active = well fitted inhibition curve with a large enough effect; inconclusive = small, poorly fitted or top-dose-only effect; inactive = no such curve, though single readings can be large or run the other way; tested in mouse RAW 264.7 cells; also: potency is read from the fitted curve at half-maximal effect; nearly all actives have a fitted effect of over 55% in size
# HT1080NT lethal – kills 2HG-producing HT-1080-NT fibrosarcoma cells. HT-1080-NT fibrosarcoma viability, CellTiter-Glo ATP luminescence, 48 h. Potency, µM (series often up to 46.1 µM), without a hit: at the highest dose activity, negative = less viability, most hits filed as cytotoxic. 1.6% of 360,000 active;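 also: NT is the 2HG producing partner of a matched IDH1 knockdown line; potency is read from the fitted curve at half-maximal effect; 0% = DMSO-treated cells and -100% = media-only wells without cells; nearly all actives have a fitted effect of over 55% in size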
#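 HT-1080-NT fibrosarcoma cells (2HG-overproducing), 750 cells/well in RPMI with 5% FBS, dosed after 2 h and incubated 48 h at 37C. CellTiter-Glo luminescence normalized to DMSO and no-cell wells; concentration-response curves fitted and classed.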
# TDP1 cell CPT – growth inhibition of DT40 Tdp1-/-;hTDP1 cells with camptothecin (screen for TDP1 inhibitors); chicken DT40 Tdp1-/-;hTDP1 cells + 20 nM CPT, ATP luminescence, 48 h; Potency, µM (titrated, usually from 46.2 µM), for the others: top-dose activity change, negative = growth inhibition, most hits filed as inhibitors; 12% of 420,000 active; AID 686979; also: potency is read from the fitted curve at half-maximal effect; nearly all actives have a fitted effect of over 55% in size
#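 Cell growth measured by CellTiter-Glo luminescence after a minimum 48 h, 37 C compound exposure with 20 nM CPT in Tdp1-knockout DT40 cells stably expressing hTDP1, seeded 400/well; qHTS titration format.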
# DT40 TDP1 no CPT – qHTS for Inhibitors of human tyrosyl-DNA phosphodiesterase 1 (TDP1): qHTS in cells in absence of CPT; 15% of 420,000 active; Potency, µM (highest dose often 46.2 µM), for the others: at the top dose activity change, negative = growth inhibition, actives largely listed as inhibitors; AID 686978, 2013; DT40 Tdp1-/- hTDP1 cells, no CPT, ATP luminescence, 48 h; also: potency is read from the fitted curve at half-maximal effect; nearly all actives have a fitted effect of over 55% in size
#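 DT40 Tdp1-/-;hTDP1 cells, no CPT (DMSO vehicle only), 400 cells/well; compounds pin-transferred; ≥48 hr, 37 °C; CellTiter-Glo 30 min RT dark, luminescence read.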
# * marks the source's active call; other numbers are inactive results; ? = inconclusive; / = no result given; [ ] = dose if it differs, or a comment. Unless noted, calls follow the shape of the dose curve; as a rule, active = well fitted curve in the direction sought with a large enough effect; inconclusive = small, poorly fitted or top-dose-only effect, or another doubt; inactive = no such curve, though single readings can be large; an effect the other way counts as inactive or inconclusive. Unless noted, % is scaled to controls: 0 for no effect and ±100 for the full control effect.
SMILES,HT1080 IDH1KD tx,IL-1B inflam inh,uPA generation,HT1080NT lethal,TDP1 cell CPT,DT40 TDP1 no CPT
O[C@H]1C[C@H](c2ccc(Cl)cc2)N(CC2CCCCC2)C[C@@H]1n1cc(-c2ccc(F)cc2)nn1,7%,15,/,9%,?,?
COc1ccc2c(c1)C(=NNc1ccc(C(=O)O)cc1)c1cc(OC)ccc1-2,-19%,-3,-7%,-10%,?,23µM*
O=C(CSc1nc(-c2ccccc2)no1)N1CCN(c2ccc(F)cc2)CC1,/,/,/,/,-23%,-22%
COc1ccccc1C1C2=C(N=C3SCC(=O)N31)c1ccccc1CC2 (stereo not drawn),2%[9.24 µM],-1,5%,7%,?,?
CC(CC(=O)OCC(=O)Nc1ccc2[nH]c(=O)[nH]c2c1)c1ccccc1 (stereo not drawn),-2%,27,10%,-4%,-10%,?
CCCn1c(C)cc(C(=O)CN2C(=O)c3ccccc3S2(=O)=O)c1C,0%,6,/,-2%,?,9.2µM*
CCOc1cc(CNC(C)(C)CO)cc(Br)c1OCc1ccc(Cl)cc1Cl,10µM*,?,2%,11µM*,21µM*,21µM*
Cc1ccc(-c2nc3sc(CCNS(=O)(=O)c4cc(F)ccc4F)c(C)n3n2)cc1,/,/,/,/,?,21µM*
CCOC(=O)c1nc(C)nc(Sc2n[nH]c(-c3cc(C(F)(F)F)cc(C(F)(F)F)c3)n2)c1C,-1%,-2,-15%,-9%,?,?
COc1ccc(CNC(=O)c2ccc(N3CCC4(CC3)CC(c3ccc(Cl)cc3)=NO4)c([N+](=O)[O-])c2)cc1,0%,-10,-7%,-4%,?,0.92µM*
Cc1ccc(NC(=O)[C@@H]2O[C@H](CO)[C@H](O)[C@H](O)[C@H]2O)cc1C(F)(F)F,1%,32,/,?,-2%,-1%
CC1(C(=O)NCc2ccccc2)CSCC(=O)N1C1CC1 (stereo not drawn),20%,-11,/,18%,-3%,7%
c1cc2c3c(c1)CCCN3CCC2,/,/,/,/,-11%,-28%
CCOC(=O)CC1(C)Oc2cc(Cl)ccc2N1S(=O)(=O)c1ccc(C)cc1 (stereo not drawn),-26%,11,/,-17%,?,?
COc1cccc(CNC(=O)c2cc(S(=O)(=O)N3CCOCC3)cn2C)c1,-4%,?,14%,0%,21µM*,1%
COc1cccc(NC(=O)C2CCN(S(=O)(=O)c3c(C)noc3/C=C/c3cccs3)CC2)c1,/,/,/,/,?,13µM*
CCOCCCNC(=O)c1ccc(CN2CCc3ccccc3C2)cc1,-1%,39,/,2%,?,?
CCCC(O)(CCN1CCCCC1)c1ccc(OCC)cc1 (stereo not drawn),-3%,-1,-9%,0%,?,?
CCOc1ccc2nc(C)cc(Nc3cccc([N+](=O)[O-])c3)c2c1,18µM*,-118*,-12%,-28%,3.3µM*,12µM*
O=C(c1ccc2c(c1)OCO2)N1CCN(c2ccc(Cl)cc2)CC1,1%,-6,-2%,5%,-25%,?
COc1ccc(-n2c(C)cc(C(=O)COC(=O)c3ccc(O)cc3O)c2C)cc1,?,-10,?,?,8.2µM*,5.2µM*
CCCC(=O)N1CCN(c2ccc([N+](=O)[O-])cc2Cl)CC1,1%,-2,8%,1%,?,?
CCc1ccc(Nc2n[n+](-c3ccccc3)c(-c3ccc(OCc4ccccc4)cc3)s2)cc1,?,3,?,-9%,4.6µM*,5.2µM*
COc1cc(CN2CCC(CO)(Cc3cccc(C(F)(F)F)c3)CC2)ccc1F,-7%,-52*,-6%,1%,21µM*,23µM*
CSCCC(N=C1NS(=O)(=O)c2ccccc21)C(=O)NCCc1ccccc1 (stereo not drawn),2%,-4,-2%,5%,4%,2%
SMILES,HT1080 IDH1KD tx,IL-1B inflam inh,uPA generation,HT1080NT lethal,TDP1 cell CPT,DT40 TDP1 no CPT
COc1ccc(CNC(=O)Cn2nnc(-c3ccc(C(F)(F)F)cc3)n2)cc1,/,/,/,/,-14%,-18%
COC(=O)Cn1cc(C(=O)C(C)(C)C)c2ccccc21,0%,-74*,/,7%,2%,1%
CCCCC(CC)CO (stereo not drawn),3%,-12,8%,-7%,?,-4%
CCOC(=O)c1c(NC(=O)COC(=O)Cn2c(C)nc3ccccc32)sc2c1CCCC2,14%,31,0%,13%,-25%,?
CCOc1ccc(NC(=O)CN(C)C(=O)c2c(-c3c(F)cccc3Cl)noc2C)cc1OCC,-4%,-8,5%,-4%,?,-21%
CC(N)c1csc(Nc2ccc(C(=O)c3ccccc3)cc2)n1 (stereo not drawn),-29%,-52*,/,?,?,?
COc1ccc2cc(-c3[nH]ncc3CN3CCCC3c3nonc3C)ccc2c1 (stereo not drawn),?,39,?,-19%,?,23µM*
N#C/C(=N/Nc1ccccc1[N+](=O)[O-])C(N)=S,-1%,27,-6%,3%,-28%,?
O=C(COc1ccc(C(=O)c2ccccc2)cc1)NC1CCCCCC1,-2%,0,-4%,4%,26µM*,16µM*
CCc1ccccc1S(=O)(=O)Cc1ccc(C(=O)N2CCN(c3ccccc3OC)CC2)o1,-27%,6,21%,?,8.2µM*,13µM*
COc1ccccc1C(=O)Nc1c(C(=O)N2CCN(C)CC2)oc2ccccc12,3%,-60*,13%,13%,-25%,-24%
CCCOc1cccc(C(=O)NC(=S)Nc2cccc(C(F)(F)F)c2)c1,15%[9.24 µM],-57*,12%,?,?,?
COc1ccc(-c2nc3ccccc3n2Cc2ccccc2)cc1,-24%,-1,4%,-13%,18µM*,8.2µM*
CC(C)(C)OC(=O)NCCCCCc1nnc(SCc2ccc(F)cc2)o1,-30%,-14,1%,-26%,?,23µM*
Cc1ccc(/C=C2/Sc3ccc(C(=O)N4CCN(C)CC4)cc3NC2=O)cc1,-20%,-5,8%,-14%,23µM*,?
O=C(c1cc(COc2cccc3cnccc23)on1)N1CCC(c2ccccc2Cl)C1 (stereo not drawn),-21%,-1,-25%,?,23µM*,18µM*

# Compound activity deposited in PubChem by National Center for Advancing Translational Sciences (NCATS).
